Only some compounds are listed: those with a hit (about 7.5% of all), similar ones and a draw of the others.
SMN2 splice enh = qHTS Assay for Enhancers of SMN2 Splice Variant Expression. HEK293 SMN2-luciferase splicing reporter, luminescence, 30-36 h. Potency, µM (doses to about 46.1 µM), for the others: at the top dose activity change, positive = activation, most hits filed as activators. hit rate 2.8% among 210,000. AID 1458, 2008; note: % of control where 0% means no effect; nearly all actives have a fitted effect of over 55% in size
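HEK293 cells carry an SMN2 […]–luciferase reporter in which exon 7 inclusion puts luciferase in frame. Cells were plated 10-12 h before compound addition, then incubated 30-36 h at 37C. ONE-Glo luminescence was read; sodium butyrate at 4.5 mM final served as control.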
FLuc modulator = qHTS profiling assay for firefly luciferase inhibitor/activator using purifed enzyme and Km concentrations of substrates (counterscreen for miR-21 project); Potency, µM (series often up to 57.5 µM), for inactives: top-dose activity change, negative = inhibition, actives largely listed as inhibitors; AID 588342, 2011; purified FLuc, Km substrates, luminescence inhibition; Luciferin 4-monooxygenase (Photinus pyralis), P08659; hit rate 6.9% among 360,000;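 note: plate controls were vehicle for no effect and reference inhibitor for full effect; nearly all actives have a fitted effect of over 55% in size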
Target sequence (P08659 whole entry, looked up): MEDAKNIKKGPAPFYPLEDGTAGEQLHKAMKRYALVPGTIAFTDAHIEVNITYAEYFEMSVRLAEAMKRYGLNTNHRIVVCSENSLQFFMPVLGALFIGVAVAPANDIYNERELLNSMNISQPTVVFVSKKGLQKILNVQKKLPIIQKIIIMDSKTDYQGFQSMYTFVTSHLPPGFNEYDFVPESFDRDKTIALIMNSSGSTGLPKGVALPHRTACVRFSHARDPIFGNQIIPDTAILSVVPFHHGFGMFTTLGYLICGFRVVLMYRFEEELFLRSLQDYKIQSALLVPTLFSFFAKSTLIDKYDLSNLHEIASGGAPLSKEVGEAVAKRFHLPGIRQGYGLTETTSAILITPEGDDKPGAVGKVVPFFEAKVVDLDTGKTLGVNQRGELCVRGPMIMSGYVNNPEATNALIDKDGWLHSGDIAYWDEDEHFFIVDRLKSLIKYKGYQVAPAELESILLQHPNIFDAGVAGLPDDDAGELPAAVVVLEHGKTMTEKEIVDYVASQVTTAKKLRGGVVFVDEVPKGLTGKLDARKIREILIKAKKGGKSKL
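Purified P. pyralis luciferase, 10 nM final, with Km-level 10 uM D-luciferin and 10 uM ATP in 50 mM Tris acetate pH 7.5, 10 mM Mg acetate, 0.01% Tween-20, 0.05% BSA; 6-point qHTS titration about 60 µM downward; luminescence read.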
ELG1 genotox = qHTS screen for small molecules that induce genotoxicity in human embryonic kidney (HEK293T) cells expressing luciferase-tagged ELG1; HEK293T ELG1-luciferase reporter, luminescence, 16 h; Potency, µM (titrated, usually from 46 µM), without a hit: at the highest dose activity change, positive = activation, most hits filed as activators; AID 504466, 2011; hit rate 1.3% among 330,000; note: % of control where 0% means no effect; nearly all actives have a fitted effect of over 60% in size
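After overnight (16 hr) compound treatment at 37 °C, ELG1-luciferase HEK293T cells were lysed with ONE-Glo; luminescence quantified 30 min later at room temperature.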
NPC1 promoter act = qHTS Assay for NPC1 Promoter Activators; Huh7 NPC1 promoter luciferase reporter, 24 h; hit rate 2.4% among 320,000; Potency, µM (titrated, usually from 9.22 µM), without a hit: top-dose activation, actives largely listed as activators; note: % of control where 0% means no effect; nearly all actives have a fitted effect of over 60% in size
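Luciferase expression driven by the NPC1 promoter was measured in stably transfected Huh7 cells after a 24 h compound incubation, using a luciferase reagent and a luminescence read.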
Luc counter = Counterscreen for Luciferase (Kinase-Glo TM) Inhibition. Luciferin 4-monooxygenase (Photuris pensylvanica), Q27757. Kinase-Glo luciferase, ATP luminescence, 8 min. Potency, µM (series often up to 38.3 µM), inactives show at the top dose activity change, negative = inhibition, usual class: inhibitors. hit rate 0.28% among 200,000; note: % is set by controls: 0 for no effect and ±100 for the full control effect; nearly all actives have a fitted effect of over 60% in size
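Luminescence was the read-out, taken after 8-minute incubation at ambient temperature. Luciferase turned over luciferin with 10 uM ATP in imidazole pH 7.2 buffer containing KCl, MgCl2, Tween 20 and BSA.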
Rab9 prom act = qHTS Assay for Rab9 Promoter Activators; Huh7 Rab9 promoter-luciferase reporter, luminescence, 24 h; Potency, µM (titrated, usually from 9.22 µM), without a hit: at the top dose activation, negative = inhibition, hits mostly activators; hit rate 2.8% among 320,000; AID 485297, 2010; note: % of control where 0% means no effect; nearly all actives have a fitted effect of over 60% in size
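Rab9 promoter-driven luciferase in stably transfected Huh7 cells; 1500 cells/well rested 2 h, exposed to compound in DMSO for 24 h at 37 °C, 5% CO2. Luminescence read 10 min after adding luciferase reagent at ambient temperature.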
The depositor's hits bear a star; ? = inconclusive; . = no result given. Calls come from the whole dose curve; as a rule, active = well fitted curve in the direction sought with a large enough effect; inconclusive = small, poorly fitted or top-dose-only effect, or another doubt; inactive = no such curve, though single readings can be large; an effect the other way counts as inactive or inconclusive. Potency is the fitted concentration of half-maximal effect.

SMILES | SMN2 splice enh | FLuc modulator | ELG1 genotox | NPC1 promoter act | Luc counter | Rab9 prom act
O=C(O)C(=O)/C(=C\c1ccsc1)c1ccc2ccccc2n1 | . | ? | ? | 18% | . | 21%
CCOc1ncccc1C(=O)Nc1ccc(F)c(F)c1 | 2% | -6% | -5% | -1% | 1% | 7%
COc1ccc(NC(=O)c2cc(C)nc3c2c(C)nn3-c2ccc(C)cc2)cc1OC | . | -1% | . | . | . | .
c1ccc2c(N3CCOCC3)c3c(nc2c1)CCC3 | . | 1% | -8% | -4% | . | -2%
Cc1ccc(OCC(=O)NCC(=O)OCc2cc(=O)n3nc(CC(C)C)sc3n2)cc1 | . | 0% | . | . | . | .
Cc1cccc(-c2cc3nc4c(c(N5CCOCC5)n3n2)CCCC4)c1 | -19% | 2.4µM* | ? | ? | -7% | ?
Cc1ccc(OCc2nc(-c3cccs3)no2)c([N+](=O)[O-])c1 | 2.8µM* | 0.76µM* | ? | 0.4µM* | -9% | 0.25µM*
COc1ccc2c(CC(=O)Nc3ccc(OC)c(S(=O)(=O)N4CCOCC4)c3)coc2c1 | 3% | 17µM* | 14% | 2% | -4% | -1%
O=C(NC(=S)Nc1nc2ccc(F)cc2s1)c1ccco1 | 10µM* | 1.3µM* | ? | 6% | -2% | 2.5µM*
O=C(Nc1ccc2c(c1)OCO2)c1c(F)cccc1F | 10µM* | 12µM* | ? | 3.5µM* | -1% | 3.2µM*
CCc1ccc(C(=O)N/N=C/c2cccc3ccccc23)nc1 | ? | 5.4µM* | ? | 25% | -2% | 30%
CCCCCCCCCCCCCCCC(=O)C(F)(F)F | . | . | . | . | 0% | .
CC(NC(=O)c1ccc(C23CC4CC(CC(C4)C2)C3)cc1)C(=O)O (stereo unspecified) | 10% | 19µM* | -2% | 0% | 0% | 1%
O=C1Nc2ccccc2N(O)N1c1cc(-c2ccc(Cl)cc2)[nH]n1 | -5% | 8.5µM* | -4% | 0% | 1% | -4%
CN1CCC(=O)N([C@H](CSc2ccc(Br)cc2)c2ccccc2)CC1 | . | 17µM* | ? | ? | . | ?
COc1ccc(NC(=O)/C(C#N)=C\c2ccc(-c3cccc(C(=O)O)c3C)o2)cc1 | . | 8.5µM* | -2% | 7% | . | 22%
Cc1ccc(C)c(NC(=O)CN2C(=O)C3(SCC(=O)N3c3ccc(C)c(C)c3)c3ccccc32)c1 (stereo unspecified) | . | -2% | . | . | . | .
N#Cc1c(NC(=O)c2cnccn2)sc2c1CCCC2 | 10µM* | 6µM* | ? | 18% | -3% | ?
Cc1ccc(C)c(Nc2nn3c(=O)c4ccc(C(=O)N(C)Cc5ccccc5)cc4nc3s2)c1 | . | -8% | . | . | . | .
CCOc1cc(CNC(=O)NC2COc3ccccc3C2)cc(OCC)c1OCC (stereo unspecified) | . | 2% | . | . | . | .
O=[N+]([O-])c1ccc(Cl)c(S(=O)(=O)Nc2cccc(-c3ccc(N4CCCC4)nn3)c2)c1 | . | 15µM* | 13% | 17% | . | 23%
COc1ccc(NC(=O)Cc2coc3cc(C)c(C(C)C)cc23)cc1S(=O)(=O)N1CCOCC1 | -70% | ? | 1% | -1% | 2% | -14%
CC1(C)Cc2c(sc3nc(-c4ccccc4)n(N)c(=O)c23)CO1 | -4% | ? | 1% | 17% | 0% | 14%
CCOc1ccc(NC(=O)Nc2ccccc2SC)cc1 | . | 2.7µM* | ? | 4µM* | 11µM* | ?
CCc1ccc(NC(=O)c2cccc(C(=O)Nc3ccc(CC)cc3)n2)cc1 | . | 5.4µM* | 6% | 9% | . | 16%
Cc1ccc(NC(=O)C(C)C(=O)Nc2ccc(C)cc2)cc1 | -14% | 0% | 0% | -3% | 3% | 0%
Cc1cccc(/C=C\c2nc3ccccc3c(=O)[nH]2)c1 | 2.8µM* | 0.85µM* | 10µM* | ? | ? | ?
Cc1ccc2c(C)c(C(=O)Nc3nnc(C)s3)oc2c1 | 26% | -3% | 4% | 4% | -1% | -3%
